TDP1 cell CPT: qHTS for Inhibitors of human tyrosyl-DNA phosphodiesterase 1 (TDP1): qHTS in cells in presence of CPT; chicken DT40 Tdp1-/-;hTDP1 cells + 20 nM CPT, ATP luminescence, 48 h; Potency, µM (doses to about 46.2 µM), without a hit: at the highest dose activity change, negative = growth inhibition, actives largely listed as inhibitors; 420,000 compounds, 12% hits; further: potency means the concentration at half of the fitted maximal effect; nearly all actives have a fitted effect of over 55% in size
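Chicken DT40 Tdp1-/- cells stably complemented with human TDP1 were seeded at 400 cells/well in medium containing 20 nM camptothecin, exposed to pin-transferred compounds, and grown at 37 °C for at least 48 hr. Viability was read as ATP luminescence.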
IL-1B inflam inh: qHTS for Inhibitors of Inflammasome Signaling: IL-1-beta AlphaLISA Primary Screen | THP-1 LPS/ATP IL-1B secretion, AlphaLISA, 16 h; hits give low values | activity change, % at 57.5 µM | 360,000 compounds, 4.7% hits | AID 743279, 2014; in the data active means activity change below about -50%; inconclusive means mostly about -30% to -49%
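Secreted IL-1B measured by AlphaLISA bead assay after 16 h compound exposure of THP-1 cells; compounds (final up to 57.5 uM) added 1 h before LPS (250 ng/mL) and ATP (1.25 mM) stimulation; lower signal means less secretion.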
HT1080NT lethal: qHTS for induction of synthetic lethality in tumor cells producing 2HG: qHTS for the HT-1080-NT fibrosarcoma cell line. AID 686970, 2013. 360,000 compounds, 1.6% hits. HT-1080-NT fibrosarcoma viability, CellTiter-Glo ATP luminescence, 48 h. Potency, µM (top dose mostly 46.1 µM), inactives show at the highest dose activity, negative = less viability, actives largely listed as cytotoxic;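 further: NT is the 2HG producing partner of a matched IDH1 knockdown line; potency means the concentration at half of the fitted maximal effect; 0% = DMSO-treated cells and -100% = media-only wells without cells; nearly all actives have a fitted effect of over 55% in size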
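Fibrosarcoma NT cells, 750 per well in 5% FBS RPMI, were exposed to compound for 48 hours. Viability: CellTiter-Glo luminescence.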
12-LOX inh: Primary qHTS assay for inhibitors of human arachidonate 12S-lipoxygenase (ALOX12): Round 2; 580,000 compounds, 1.1% hits; Polyunsaturated fatty acid lipoxygenase ALOX12 (Homo sapiens), P18054; AID 1671190, 2021; purified 12hLO, xylenol orange hydroperoxide absorbance; Potency, µM (titrated, usually from 108 µM), without a hit: at the highest dose activity change, negative = inhibition, hits mostly inhibitors; further: potency means the concentration at half of the fitted maximal effect
Target sequence (P18054 whole entry, looked up): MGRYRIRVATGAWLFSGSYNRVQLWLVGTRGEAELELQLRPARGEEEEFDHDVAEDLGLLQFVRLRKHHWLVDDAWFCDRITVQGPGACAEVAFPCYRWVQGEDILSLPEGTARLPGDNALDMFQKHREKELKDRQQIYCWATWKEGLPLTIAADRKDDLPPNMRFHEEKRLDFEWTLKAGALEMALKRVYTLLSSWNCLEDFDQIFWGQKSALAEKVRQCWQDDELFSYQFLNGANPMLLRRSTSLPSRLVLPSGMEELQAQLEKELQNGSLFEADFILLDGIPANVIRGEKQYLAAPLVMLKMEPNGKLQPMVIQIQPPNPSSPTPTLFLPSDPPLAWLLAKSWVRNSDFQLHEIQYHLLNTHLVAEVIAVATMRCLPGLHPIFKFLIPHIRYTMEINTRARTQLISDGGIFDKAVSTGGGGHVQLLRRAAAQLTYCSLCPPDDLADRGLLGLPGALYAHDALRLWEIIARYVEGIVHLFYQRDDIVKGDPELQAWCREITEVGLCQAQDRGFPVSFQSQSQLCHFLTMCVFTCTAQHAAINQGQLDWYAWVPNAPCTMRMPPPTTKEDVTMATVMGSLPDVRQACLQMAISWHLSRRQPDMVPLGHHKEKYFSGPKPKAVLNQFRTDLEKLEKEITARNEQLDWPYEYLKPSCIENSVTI
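Purified human 12hLO at 150 nM in 25 mM Hepes, 0.01% Triton X-100, pH 7.0, preincubated 15 min at room temperature with compound. Reaction started with 40 uM arachidonic acid, 30 min at room temperature. Hydroperoxide measured by Fe-xylenol orange, 573/405 nm absorbance ratio.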
TDP1 cell noCPT: qHTS for Inhibitors of human tyrosyl-DNA phosphodiesterase 1 (TDP1): qHTS in cells in absence of CPT; DT40 Tdp1-/- hTDP1 cells, no CPT, ATP luminescence, 48 h; Potency, µM (doses to about 46.2 µM), without a hit: at the top dose activity change, negative = growth inhibition, most hits filed as inhibitors; 420,000 compounds, 15% hits; AID 686978, 2013; further: potency means the concentration at half of the fitted maximal effect; nearly all actives have a fitted effect of over 55% in size
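Growth of hTDP1-complemented DT40 Tdp1-knockout cells is measured by ATP luminescence after at least 48 hr compound exposure at 37 °C, with DMSO substituting for the 20 nM CPT used in the parallel screen.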
HT1080 IDH1KD tx: qHTS for induction of synthetic lethality in tumor cells producing 2HG: qHTS for the HT-1080-IDH1KD cell line. HT-1080 IDH1 knockdown viability, ATP luminescence, 48 h. Potency, µM (series often up to 46.1 µM), for inactives: at the highest dose activity, negative = toxicity, hits mostly cytotoxic. 360,000 compounds, 2% hits. AID 686971, 2013;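 further: potency means the concentration at half of the fitted maximal effect; 0% = DMSO wells and -100% = cell-free medium wells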
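CellTiter-Glo luminescence after 48 h compound exposure at 37 degrees C of IDH1-knockdown HT-1080 cells in 5% FBS RPMI. %Activity scaled between DMSO wells and cell-free media wells, with curves fitted and assigned curve classes.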
* = called active by the depositor; u = inconclusive; x = no result given. Many of the other results were omitted from the sample, so hits are more common in it than they were. Unless noted, the call rests on the fitted dose curve; in most records, active means well fitted curve in the direction sought with a large enough effect; inconclusive means small, poorly fitted or top-dose-only effect, or another doubt; inactive means no such curve, though single readings can be large; an effect the other way counts as inactive or inconclusive. Unless noted, on the % scale 0 is the no-effect control and ±100 the full control effect.

SMILES	TDP1 cell CPT	IL-1B inflam inh	HT1080NT lethal	12-LOX inh	TDP1 cell noCPT	HT1080 IDH1KD tx
Cc1cccc(NC(=O)CS(=O)(=O)c2nc(-c3ccccc3)cn2-c2cccc(Cl)c2)c1C	23µM*	x	x	-13%	18µM*	x
CC(=O)NC1=NN(C(C)=O)C2(S1)C(=O)N(C)c1c(C)cccc12 (stereo unspecified)	x	x	x	24%	x	x
C=CCNC(=O)NC(=O)CN(CC)c1ccc(C)cc1C	x	x	x	-54%	x	x
CC1(C)CC2CC(C)(CN2Cc2c(O)ccc3ccccc23)C1 (stereo unspecified)	u	-17	-9%	u	13µM*	-4%
CCCN1C(=O)c2ccccc2NC1c1ccc(O)c(OCC)c1 (stereo unspecified)	0%	14	1%	19%	-7%	4%
Cn1c(C(=O)N2CCCC(C(=O)NCCc3ccccc3)C2)cc2sccc21 (stereo unspecified)	5.8µM*	15	u	-59%	5.8µM*	u
COc1ccc(-c2csc3nc(-c4ccccc4OC)oc(=O)c23)cc1	21µM*	x	u	-11%	23µM*	u
O=C(CC1CCCC1)N1CCN(S(=O)(=O)c2cccc(Br)c2)CC1	18µM*	9	6%	-53%	u	3%
COc1cc(NC(=O)c2cc(OC)c(OC)c(OC)c2)c(OC)cc1NC(=O)CN1CCCCC1	u	-4	-8%	53%	u	-4%
CC(=O)c1sc(NC(=O)CCS(=O)(=O)c2ccc(C)cc2)nc1C	9.2µM*	-107*	5%	2%	18µM*	8%
Cc1ccc(-c2nc3cccnc3o2)cc1NC(=O)COc1ccc(C(C)(C)C)cc1	15µM*	-9	u	2%	9.2µM*	u
CCOC(=O)c1[nH]c2c(c1Cc1ccccc1OC)C(=O)CC(c1ccc(OC)cc1)C2 (stereo unspecified)	u	x	x	7%	23µM*	x
Cc1cccc(C(=O)N2CCCC(c3cc(N4CCOCC4)ncn3)C2)c1 (stereo unspecified)	x	x	x	11%	x	x
O=C(NCc1coc(-c2cccs2)n1)c1cc2ccccc2cc1O	x	x	x	14%	x	x
O=C(NCc1ccccc1)c1ccc2c(=O)[nH]c3c(C(=O)NCC4CCCO4)sc(=S)n3c2c1 (stereo unspecified)	-16%	25	-4%	u	u	0%
CCOC(=O)C(NC(=O)/C=C/c1ccc(C(N)=O)cc1)C(C)C (stereo unspecified)	x	x	x	14%	x	x
CCOc1ccc(NC(=O)CN(C)C(=O)c2cn(-c3ccc(C)cc3)nc2-c2cccc(OC)c2)cc1OCC	u	-4	-4%	2%	u	-2%
CC(C)c1ccc(S(=O)(=O)N2CCN(c3nc(-c4cccnc4)nc4ccccc34)CC2)cc1	x	x	x	2%	x	x
CCOC(=O)c1cnc2ccc(C(=O)OC)cc2c1NCCc1ccc(OC)c(OC)c1	u	35	-16%	-15%	18µM*	-20%
CC(=O)Nc1sc(N)nc1-c1ccccc1	3%	30	2%	1%	-18%	8%
CCCn1nnc(NC(=O)c2ccc3ccccc3c2)n1	u	-17	22%	10%	-15%	24%
CC(NC(=O)c1ccco1)c1nc2ccccc2n1Cc1ccccc1 (stereo unspecified)	x	x	x	-1%	x	x
Clc1cc(Br)ccc1OCCOCCN1CCCC1	u	-91*	0%	u	u	-14%
CC1CCCN(CCOc2ccc3ccccc3c2Br)C1 (stereo unspecified)	u	-216*	21µM*	u	u	18µM*
CSc1nc2sc3c(c2c(=O)n1-c1ccccc1)CCC(C(C)(C)C)C3 (stereo unspecified)	u	x	x	-18%	0.92µM*	x
SMILES	TDP1 cell CPT	IL-1B inflam inh	HT1080NT lethal	12-LOX inh	TDP1 cell noCPT	HT1080 IDH1KD tx
CC1(C(=O)NS(=O)(=O)c2ccccc2Cl)CCN1C(=O)c1ccco1 (stereo unspecified)	-8%	-12	19%	-7%	-15%	11%
O=C(COc1ccccc1Cl)Nc1ccc(N2CCN(C(=O)c3ccccc3)CC2)cc1	18µM*	-22	-26%	2%	15µM*	u
C=CCCCCCCCCCCCC(O)CC(O)CO (stereo unspecified) (tested in a mixture with another compound)	u	x	x	x	-18%	x
Nc1nc2ccccc2n1S(=O)(=O)c1ccc(Cl)cc1	u	-16	-9%	4%	u	-6%
CC1(C(=O)NCc2ccc(F)c(F)c2)Cc2c(-c3cccc(C(F)(F)F)c3)ccnc2O1 (stereo unspecified)	16µM*	65	u	-27%	16µM*	u
CNC(=O)/C(C#N)=C/c1c(N(Cc2ccccc2)Cc2ccccc2)nc2c(C)cccn2c1=O	u	u	18µM*	-14%	u	u
CCCc1c(-c2ccccc2Br)ncn1Cc1ccccc1OC	2.3µM*	1	u	u	2.3µM*	u
Nc1[nH]c(C(=O)c2ccccc2)c(-c2ccccc2Cl)c1C(=O)c1ccccc1	u	11	-20%	-29%	u	-16%
Cc1cccc(OCC(O)Cn2c(N3CCCCC3)nc3c2c(=O)n(C)c(=O)n3C)c1 (stereo unspecified)	u	40	-4%	u	16µM*	0%
CCOc1ccccc1NS(=O)(=O)c1ccc(-c2cnc(C3CC3)o2)cc1	0.0082µM*	66	0.21µM*	-5%	0.023µM*	0.21µM*
CNC(=O)[C@@H]1CN(S(=O)(=O)c2ccc(Cl)s2)C[C@H]1c1nc(C)no1	x	x	x	0%	x	x
COc1ccc(C2CC(c3ccccc3)=NN2C(=O)CSc2ncn[nH]2)cc1 (stereo unspecified)	u	-71*	1%	21%	-15%	-10%
CCCCN(CCCC)C(=O)C1CCN(S(=O)(=O)c2cccc3nsnc23)CC1	16µM*	x	x	0%	26µM*	x
COC(=O)CCn1[nH]c(=O)c2ccccc2c1=O	19%	-13	9%	-30%	-11%	29%
Cc1cnc(CNc2ncncc2-c2c(C)noc2C)cn1	3.7µM*	x	x	-18%	2.6µM*	x
Cc1onc(-c2ccccc2)c1C(=O)N/N=C/c1cccc(O)c1	-17%	30	0%	-16%	u	2%
Cc1ccc(-c2ccc3nnc(CNC(=O)COc4ccc(F)cc4)n3n2)cc1C	x	x	x	17%	x	x
